Most compounds without a hit are left out; they make up all but 14% or so of the library.
Shiga toxin inh: A qHTS for Small Molecule Inhibitors of Shiga Toxin; Vero cells, Shiga toxin protein synthesis inhibition reporter; inhibition, % at 38.7 µM; actives 9.2% (n = 290,000); in the data active = inhibition mostly above about 28%, no sharp cut-off; inactive = mostly below about 43%
NS1 function inh: qHTS Assay for Inhibitors of Influenza NS1 Protein Function; actives 0.4% (n = 270,000); Potency, µM (series often up to 46.1 µM); calls by dose curve; note: actives are rising curves; nearly all actives have a fitted effect of over 50% in size
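A cell-based growth assay was used: compounds that relieve NS1-induced slow growth of budding yeast raise OD600. Assay medium was yeast nitrogen base with ammonium sulphate and -URA supplement, pH 6.0, with 2% galactose.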
LmPK inh: qHTS Assay for Inhibitors of Leishmania Mexicana Pyruvate Kinase (LmPK); actives 0.37% (n = 290,000); Q27686; Potency, µM (doses to about 57.5 µM), hits mostly inhibitors; purified LmPK, Kinase-Glo ATP luminescence, 1 h
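qHTS format; LmPK 0.1 nM; substrates PEP 0.5 mM and ADP 0.1 mM. One-hour room-temperature incubation, then coupled luciferase luminescence; 0.5 nM enzyme wells mark activation.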
Giardia FBPA inh: qHTS Assay for Inhibitors of Fructose-1,6-bisphosphate Aldolase from Giardia Lamblia. A8B2U2. purified Giardia FBPA. Potency, µM (series often up to 59.6 µM), most hits filed as inhibitors. actives 0.71% (n = 290,000); note: nearly all actives have a fitted effect of over 55% in size
Target sequence (A8B2U2 whole entry, looked up): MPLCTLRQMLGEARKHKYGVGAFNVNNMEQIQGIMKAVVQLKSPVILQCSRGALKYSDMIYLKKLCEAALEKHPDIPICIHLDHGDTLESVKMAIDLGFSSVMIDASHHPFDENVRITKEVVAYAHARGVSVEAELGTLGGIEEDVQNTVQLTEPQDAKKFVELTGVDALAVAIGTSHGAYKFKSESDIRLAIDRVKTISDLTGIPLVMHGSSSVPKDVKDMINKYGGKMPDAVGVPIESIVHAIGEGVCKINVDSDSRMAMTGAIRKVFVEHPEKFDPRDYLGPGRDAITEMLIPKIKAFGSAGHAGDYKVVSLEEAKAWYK
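Giardia FBPA (40 nM reagent) was preincubated 10 min at RT with compound (up to 57.5 uM final), then substrate plus GAPDH/TPI/NAD/arsenate coupling system with diaphorase/resazurin was added; resorufin fluorescence (525/598 nm) was read after 20 min.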
CHX counter: Cycloheximide Counterscreen for Small Molecule Inhibitors of Shiga Toxin; cell reporter, cycloheximide protein synthesis inhibition counterscreen; AID 2314, 2010; actives 12% (n = 300,000); max response, %; in the data active = max response mostly above about 13%, no sharp cut-off; inactive = mostly below about 14%; note: read at 38.3 µM for the half of the compounds with a filed dose
Of the large screens only hits and unclear results are named; the others gave an inactive call. Unless noted, calls come from the whole dose curve; as a rule, active = well fitted curve in the direction sought with a large enough effect; inconclusive = small, poorly fitted or top-dose-only effect, or another doubt; inactive = no such curve, though single readings can be large; an effect the other way counts as inactive or inconclusive.

COc1ccc(C(=O)Nc2ccc3ccccc3n2)c(OC)c1OC	Shiga toxin inh 74, CHX counter 51
Cc1cc(F)ccc1NCC(=O)Nc1ccc(Br)cc1C	none
O=C(NC1CCCC1)C(c1cc2c(cc1[N+](=O)[O-])OCO2)N1CCCC1 (centres undefined)	Shiga toxin inh 65.5, CHX counter 18.4
COc1ccc(CNC(=O)C/C(C)=N/NC(=O)c2cnccn2)cc1	Shiga toxin inh 71, CHX counter 45
COc1ccc(NC(=O)c2c(OC)cccc2OC)c(OC)c1	none
O=C(CSCCc1ccccn1)Nc1ccc(Br)cn1	none
CCCCCc1cc(O)c2c(C)cc(=O)oc2c1	CHX counter 13
COc1ccccc1/C=C1/SC(=S)N(C(C)C(=O)NC2C=CS(=O)(=O)C2)C1=O (centres undefined)	CHX counter 19 (no result: Giardia FBPA inh)
O=C(Nc1ccccc1)N1CC[C@@]2(CCCN(C(=O)c3ccco3)C2)C1	none (no result: Shiga toxin inh, NS1 function inh, LmPK inh, CHX counter)
CC[C@H]1NC(=O)c2cc(S(N)(=O)=O)c(Cl)cc2N1	none (no result: Shiga toxin inh, NS1 function inh, LmPK inh, CHX counter)
CNC(=O)c1[nH]cnc1C(=O)Nc1ccc(Cl)cc1	CHX counter 28.0
COc1cccc(/C(C)=N/N=C(\C)c2cccc(OC)c2)c1	Shiga toxin inh 39, CHX counter 34
Cc1ccc2c(N)c(C#N)sc2n1	CHX counter 22
CC1CC=CC2C1C(=O)N(Cc1ccccc1)C2c1ccc(F)c(Br)c1 (centres undefined)	Shiga toxin inh 31.7 (no result: NS1 function inh, LmPK inh)
C[C@@]1(C(=O)O)CCC[C@@H]1C(=O)O	none (no result: Shiga toxin inh, LmPK inh, Giardia FBPA inh, CHX counter)
Cc1ccc(N(C)S(=O)(=O)c2nnc(NC(=O)C3CCCCC3)s2)cc1	none (no result: NS1 function inh, LmPK inh, Giardia FBPA inh)
CO[C@@H]1COC(=O)[C@H](CCSC)NC(=O)C/C=C\[C@@H](C)COC(=O)[C@@H]2CCCN2C(=O)C/C=C\[C@H]1C	none (no result: Shiga toxin inh, NS1 function inh, LmPK inh, CHX counter)
CC(=O)Oc1ccccc1/C=C/c1nc2ccccc2c(=O)o1	none
O=Cc1ccccc1Oc1ccccc1	none
CCOC(=O)c1sc(=NC(=O)c2ccc(F)cc2)n(C)c1C	Shiga toxin inh 76.7, CHX counter 28.8 (no result: Giardia FBPA inh)
Cc1c(OCC(=O)N[C@@H](Cc2c[nH]c3ccccc23)C(=O)O)ccc2c1oc(=O)c1ccccc12	none
O=C(O)c1ccc(Cl)cc1NC(=O)C1CCCO1 (centres undefined)	none
Cc1ccc(C(CC(=O)O)NC(=O)CN2C(=O)c3ccccc3C2=O)cc1 (centres undefined)	none
Cn1cccc1/C=C1\SC(=Nc2ccc(O)cc2)NC1=O	Shiga toxin inh 36.9, CHX counter 44.3
O=C(/C=C/c1ccc2c(c1)OCCO2)c1ccccc1	Shiga toxin inh 74, LmPK inh 13µM, CHX counter 42
Cc1nc(-c2ccccn2)sc1C(=O)Nc1ccc(Cl)c(Cl)c1	Shiga toxin inh 128, CHX counter 26
O=C(OCC(=O)c1cccs1)c1ccccc1	NS1 function inh inconclusive, LmPK inh 16µM, CHX counter 31
Cc1ccc(-c2cc(C(=O)NCc3ccco3)c3ccccc3n2)s1	CHX counter 9.3
Cc1c(C)n(CCc2ccccc2)c2ncnc(NCCO)c12	Shiga toxin inh 67.9, CHX counter 52.3
COc1ccc(C(=O)NC(=S)NCc2ccccc2)cc1	none
O=C(Nc1cnccn1)c1cccs1	CHX counter 19.4
Cc1cc(OCc2cc(C(=O)NCC3(C)COC3)no2)cc(C)c1Cl	none
CCN(CC)c1ccc(/C=N/Nc2nc3ccccc3[nH]2)c(O)c1	Shiga toxin inh 100, Giardia FBPA inh inconclusive, CHX counter 52
Cc1nn(C(=O)c2cccc([N+](=O)[O-])c2C)c(C)c1S(=O)(=O)N1CCCCCC1	none (no result: NS1 function inh, LmPK inh, Giardia FBPA inh)
CC(/C=N/NC(=O)c1cc(C(C)(C)C)[nH]n1)=C\c1ccccc1	none
Cc1cccc(CC(C)NC(=O)c2cc(COc3ccc(C)c(C)c3)on2)n1 (centres undefined)	Shiga toxin inh 98, CHX counter 77
O=C(NC(=S)Nc1ccccc1C(F)(F)F)c1ccccc1F	none
CCOC(=O)N1CCN(CC(O)COc2ccccc2[N+](=O)[O-])CC1 (centres undefined)	CHX counter 11.4
O=C(Nc1ccon1)c1csc2c1CCCC2	none
CC1CCc2c(sc3nc(CSc4nnnn4C)[nH]c(=O)c23)C1 (centres undefined)	CHX counter 18
CCSc1nnc(-c2ccncc2)o1	none (no result: Giardia FBPA inh)
O=C1/C(=C/c2ccncc2)N=C2CCCCCN12	none
O=S(=O)(c1ccccc1)N1CCC2(CCN(c3ncccn3)CC2)CC1	none (no result: Shiga toxin inh, NS1 function inh, LmPK inh, CHX counter)
COc1ccc(C(=O)Nc2ccncc2)cc1OC	none
Cc1cc2oc(=O)cc(Cn3ccnc3)c2cc1Cl	none
CN(CC(=O)NCC1CCCCC1)S(=O)(=O)c1ccc(F)cc1	none
Cc1ccc(/C=C(\C#N)c2nc3ccccc3[nH]2)s1	Shiga toxin inh 53, CHX counter 49
O=C(NCCc1ccccc1)c1cnc2ccccn2c1=O	Shiga toxin inh 57, CHX counter 41
CC(=O)NCCC(=O)N1CCc2c([nH]c3ccccc23)C1c1cccc(Cl)c1 (centres undefined)	none
COc1cccc(OC)c1NC(=O)CN(C)S(=O)(=O)c1ccc2c(c1)OCCO2	none
O=C(Nc1ccc(N2CCCC2)c(Cl)c1)c1cccnc1	Shiga toxin inh 54, NS1 function inh inconclusive, CHX counter 39
N#C[C@H]1[C@H](c2ccccc2)[C@](C#N)(C(=O)c2ccccc2)[C@@H]2C=Cc3ccccc3N21	CHX counter 41.6 (no result: Giardia FBPA inh)
Cc1[nH]c(=O)[nH]c(=O)c1NC(=O)CSc1ncccc1-c1nc2ccccc2[nH]1	none
Cc1cc(C)n(CC(O)COc2ccccc2C(=O)Nc2ccccc2)n1 (centres undefined)	none
Cc1cc(NC(=O)CSc2nnc(-c3ccccc3Cl)o2)no1	none (no result: Giardia FBPA inh)
CC(C)C(NC(=O)c1ccc2c(c1)OCO2)C(=O)N/N=C/c1cccs1 (centres undefined)	none
Cc1ccccc1Cn1ccc(NC(=O)c2cc3ncc(Br)cn3n2)n1	none
N#Cc1ccc(COn2nnc3ccccc32)cc1	CHX counter 31
COc1cc(/C=C\C(=O)O)cc(S(=O)(=O)N2CCCCCC2)c1OC	none

From PubChem
